Laboratory results published in ChEMBL document CHEMBL2218924, “A broad activity screen in support of a chemogenomic map for kinase signalling research and drug discovery” (Biochem J, 2013).

Key:
[1] = target: Insulin receptor (Homo sapiens) (UniProt P06213); details: at 10 µM
[2] = target: Insulin receptor (Homo sapiens) (UniProt P06213); details: at 1 µM
[3] = target: Insulin receptor (Homo sapiens) (UniProt P06213); details: at 10 µM; remark: listed apart in the source
[4] = target: Interleukin-1 receptor-associated kinase 1 (Homo sapiens) (UniProt P51617); details: at 1 µM
Interleukin-1 receptor-associated kinase 1 (Homo sapiens), sequence (P51617 whole entry, looked up): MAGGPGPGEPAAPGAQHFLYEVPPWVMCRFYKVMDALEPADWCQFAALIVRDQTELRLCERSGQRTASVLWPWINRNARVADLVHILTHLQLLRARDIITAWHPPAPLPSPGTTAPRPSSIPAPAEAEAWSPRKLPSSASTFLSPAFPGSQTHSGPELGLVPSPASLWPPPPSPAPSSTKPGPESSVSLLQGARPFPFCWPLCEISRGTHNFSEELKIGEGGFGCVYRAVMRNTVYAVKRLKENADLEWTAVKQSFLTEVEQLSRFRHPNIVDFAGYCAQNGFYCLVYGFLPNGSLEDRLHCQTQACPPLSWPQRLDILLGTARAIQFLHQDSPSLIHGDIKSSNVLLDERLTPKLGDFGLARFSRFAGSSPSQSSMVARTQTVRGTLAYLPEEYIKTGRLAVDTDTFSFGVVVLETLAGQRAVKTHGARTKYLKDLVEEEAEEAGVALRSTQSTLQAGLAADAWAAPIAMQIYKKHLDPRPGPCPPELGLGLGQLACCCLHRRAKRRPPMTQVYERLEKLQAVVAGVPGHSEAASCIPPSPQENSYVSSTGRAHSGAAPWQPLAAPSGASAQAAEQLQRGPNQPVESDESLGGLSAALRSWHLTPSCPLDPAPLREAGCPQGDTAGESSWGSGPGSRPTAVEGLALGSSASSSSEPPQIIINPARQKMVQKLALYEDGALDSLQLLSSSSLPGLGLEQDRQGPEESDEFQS

[5] = target: Interleukin-1 receptor-associated kinase 1 (Homo sapiens) (UniProt P51617); details: at 10 µM
[6] = target: T1, Interleukin-1 receptor-associated kinase 4 (Homo sapiens) (UniProt Q9NWZ3); details: at 1 µM
T1 sequence (whole entry): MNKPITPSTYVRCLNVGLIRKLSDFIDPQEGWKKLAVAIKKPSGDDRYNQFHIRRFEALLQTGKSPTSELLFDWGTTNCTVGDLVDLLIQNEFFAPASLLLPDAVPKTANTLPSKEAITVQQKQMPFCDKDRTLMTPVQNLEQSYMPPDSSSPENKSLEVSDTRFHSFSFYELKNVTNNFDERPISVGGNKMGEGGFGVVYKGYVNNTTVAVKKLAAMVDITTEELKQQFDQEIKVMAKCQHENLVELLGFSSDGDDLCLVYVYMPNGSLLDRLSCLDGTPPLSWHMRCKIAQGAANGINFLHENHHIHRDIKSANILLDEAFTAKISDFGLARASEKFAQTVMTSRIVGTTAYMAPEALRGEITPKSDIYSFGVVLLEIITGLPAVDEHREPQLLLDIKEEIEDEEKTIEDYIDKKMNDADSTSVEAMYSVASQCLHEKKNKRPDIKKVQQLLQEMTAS

[7] = target: T1, Interleukin-1 receptor-associated kinase 4 (Homo sapiens); details: at 10 µM
[8] = target: Insulin receptor-related protein (Homo sapiens) (UniProt P14616); details: at 1 µM
[9] = target: Insulin receptor-related protein (Homo sapiens) (UniProt P14616); details: at 10 µM
[10] = target: T2, Tyrosine-protein kinase ITK/TSK (Homo sapiens) (UniProt Q08881); details: at 1 µM
T2 sequence (whole entry): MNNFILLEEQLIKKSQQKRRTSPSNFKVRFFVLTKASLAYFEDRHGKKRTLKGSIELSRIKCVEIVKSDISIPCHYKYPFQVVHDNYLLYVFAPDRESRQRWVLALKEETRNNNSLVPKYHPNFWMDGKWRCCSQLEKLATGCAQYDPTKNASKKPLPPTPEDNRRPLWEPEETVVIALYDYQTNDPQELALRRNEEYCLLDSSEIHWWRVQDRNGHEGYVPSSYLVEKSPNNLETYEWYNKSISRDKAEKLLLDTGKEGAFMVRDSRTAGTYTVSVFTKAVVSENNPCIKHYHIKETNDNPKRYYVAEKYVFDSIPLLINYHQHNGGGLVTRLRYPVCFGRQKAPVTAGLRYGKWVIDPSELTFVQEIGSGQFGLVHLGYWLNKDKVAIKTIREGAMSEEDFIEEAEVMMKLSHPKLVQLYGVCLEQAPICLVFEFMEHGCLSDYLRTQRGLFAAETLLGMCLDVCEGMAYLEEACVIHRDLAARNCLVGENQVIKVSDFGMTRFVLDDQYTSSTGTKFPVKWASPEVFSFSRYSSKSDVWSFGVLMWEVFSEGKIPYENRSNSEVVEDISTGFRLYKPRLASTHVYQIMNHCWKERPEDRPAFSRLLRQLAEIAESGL

[11] = target: T2, Tyrosine-protein kinase ITK/TSK (Homo sapiens); details: at 10 µM
[12] = target: Tyrosine-protein kinase JAK2 (Homo sapiens) (UniProt O60674); details: at 1 µM
Tyrosine-protein kinase JAK2 (Homo sapiens), sequence (O60674 whole entry): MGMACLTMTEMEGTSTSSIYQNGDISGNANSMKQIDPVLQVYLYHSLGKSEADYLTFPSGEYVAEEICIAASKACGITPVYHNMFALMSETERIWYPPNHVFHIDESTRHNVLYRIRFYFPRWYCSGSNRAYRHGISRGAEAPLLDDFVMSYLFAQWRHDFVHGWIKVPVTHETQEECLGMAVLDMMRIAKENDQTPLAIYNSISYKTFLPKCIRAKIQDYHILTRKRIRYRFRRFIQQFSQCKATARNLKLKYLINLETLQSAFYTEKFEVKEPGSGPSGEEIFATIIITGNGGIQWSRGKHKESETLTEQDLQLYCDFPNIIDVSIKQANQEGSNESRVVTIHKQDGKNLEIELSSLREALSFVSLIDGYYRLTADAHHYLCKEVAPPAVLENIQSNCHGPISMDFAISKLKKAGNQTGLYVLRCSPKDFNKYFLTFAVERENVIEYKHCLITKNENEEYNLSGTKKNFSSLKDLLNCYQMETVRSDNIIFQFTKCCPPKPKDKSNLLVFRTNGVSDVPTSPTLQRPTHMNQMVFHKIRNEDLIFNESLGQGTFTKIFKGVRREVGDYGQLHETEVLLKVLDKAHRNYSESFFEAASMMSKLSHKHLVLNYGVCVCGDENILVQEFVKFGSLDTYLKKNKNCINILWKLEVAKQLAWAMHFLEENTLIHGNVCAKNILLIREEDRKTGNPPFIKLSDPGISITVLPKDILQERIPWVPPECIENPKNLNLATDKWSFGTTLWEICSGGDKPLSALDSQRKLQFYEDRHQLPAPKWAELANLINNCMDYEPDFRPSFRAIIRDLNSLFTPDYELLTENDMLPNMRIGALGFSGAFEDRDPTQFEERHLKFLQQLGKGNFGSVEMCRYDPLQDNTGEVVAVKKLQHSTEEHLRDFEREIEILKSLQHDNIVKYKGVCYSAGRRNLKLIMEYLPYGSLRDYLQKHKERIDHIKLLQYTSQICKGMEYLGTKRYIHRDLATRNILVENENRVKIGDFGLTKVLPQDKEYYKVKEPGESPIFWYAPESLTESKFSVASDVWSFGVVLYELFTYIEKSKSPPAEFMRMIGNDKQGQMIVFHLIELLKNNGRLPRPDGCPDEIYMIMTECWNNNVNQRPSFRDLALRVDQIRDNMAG

[13] = target: Tyrosine-protein kinase JAK2 (Homo sapiens) (UniProt O60674); details: at 10 µM
[14] = target: T3, Tyrosine-protein kinase JAK3 (Homo sapiens) (UniProt P52333); details: at 1 µM
T3 sequence (whole entry): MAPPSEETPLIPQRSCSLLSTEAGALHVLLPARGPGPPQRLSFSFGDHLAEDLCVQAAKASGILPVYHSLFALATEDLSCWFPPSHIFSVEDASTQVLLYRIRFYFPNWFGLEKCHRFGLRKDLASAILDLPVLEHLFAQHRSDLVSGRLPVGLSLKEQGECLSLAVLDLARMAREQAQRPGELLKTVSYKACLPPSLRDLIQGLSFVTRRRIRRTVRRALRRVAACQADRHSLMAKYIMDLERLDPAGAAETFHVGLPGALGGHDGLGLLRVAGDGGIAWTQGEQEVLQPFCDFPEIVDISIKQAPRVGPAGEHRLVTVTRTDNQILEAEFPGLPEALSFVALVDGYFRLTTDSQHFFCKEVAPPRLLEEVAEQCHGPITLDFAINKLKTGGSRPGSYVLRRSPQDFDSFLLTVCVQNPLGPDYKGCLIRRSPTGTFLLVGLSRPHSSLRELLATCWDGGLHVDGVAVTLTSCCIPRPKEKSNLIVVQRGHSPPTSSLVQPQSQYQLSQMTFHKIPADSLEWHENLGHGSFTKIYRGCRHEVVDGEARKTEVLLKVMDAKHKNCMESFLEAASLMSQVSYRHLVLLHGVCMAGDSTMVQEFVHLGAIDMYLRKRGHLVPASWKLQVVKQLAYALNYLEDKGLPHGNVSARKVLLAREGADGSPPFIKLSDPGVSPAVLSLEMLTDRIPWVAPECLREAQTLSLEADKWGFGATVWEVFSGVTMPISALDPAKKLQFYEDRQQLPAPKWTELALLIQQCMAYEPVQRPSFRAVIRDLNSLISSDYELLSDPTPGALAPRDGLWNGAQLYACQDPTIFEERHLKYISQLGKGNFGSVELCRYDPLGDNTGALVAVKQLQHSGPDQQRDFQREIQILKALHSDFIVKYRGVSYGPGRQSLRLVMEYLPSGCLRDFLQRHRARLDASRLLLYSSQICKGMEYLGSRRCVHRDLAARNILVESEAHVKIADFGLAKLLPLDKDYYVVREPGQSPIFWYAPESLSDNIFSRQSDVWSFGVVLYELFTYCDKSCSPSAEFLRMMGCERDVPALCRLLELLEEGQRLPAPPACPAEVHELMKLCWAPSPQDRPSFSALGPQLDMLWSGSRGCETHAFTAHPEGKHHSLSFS

[15] = target: T3, Tyrosine-protein kinase JAK3 (Homo sapiens); details: at 10 µM
[16] = target: Mitogen-activated protein kinase 8 (Homo sapiens) (UniProt P45983); details: at 1 µM
Mitogen-activated protein kinase 8 (Homo sapiens), sequence (P45983 whole entry): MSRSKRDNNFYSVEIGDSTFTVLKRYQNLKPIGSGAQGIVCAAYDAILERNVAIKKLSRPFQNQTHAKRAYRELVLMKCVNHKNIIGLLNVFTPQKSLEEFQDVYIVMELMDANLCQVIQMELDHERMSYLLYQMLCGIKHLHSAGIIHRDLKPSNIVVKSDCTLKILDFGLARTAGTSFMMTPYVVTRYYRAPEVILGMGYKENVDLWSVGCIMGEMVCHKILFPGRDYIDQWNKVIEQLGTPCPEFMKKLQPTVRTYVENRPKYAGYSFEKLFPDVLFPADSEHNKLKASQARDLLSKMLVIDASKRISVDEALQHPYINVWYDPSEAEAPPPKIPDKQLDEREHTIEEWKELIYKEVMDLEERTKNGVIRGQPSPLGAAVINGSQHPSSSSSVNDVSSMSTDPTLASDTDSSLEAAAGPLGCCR

[17] = target: Mitogen-activated protein kinase 8 (Homo sapiens) (UniProt P45983); details: at 10 µM
[18] = target: Mitogen-activated protein kinase 9 (Homo sapiens) (UniProt P45984); details: at 1 µM
Mitogen-activated protein kinase 9 (Homo sapiens), sequence (P45984 whole entry, looked up): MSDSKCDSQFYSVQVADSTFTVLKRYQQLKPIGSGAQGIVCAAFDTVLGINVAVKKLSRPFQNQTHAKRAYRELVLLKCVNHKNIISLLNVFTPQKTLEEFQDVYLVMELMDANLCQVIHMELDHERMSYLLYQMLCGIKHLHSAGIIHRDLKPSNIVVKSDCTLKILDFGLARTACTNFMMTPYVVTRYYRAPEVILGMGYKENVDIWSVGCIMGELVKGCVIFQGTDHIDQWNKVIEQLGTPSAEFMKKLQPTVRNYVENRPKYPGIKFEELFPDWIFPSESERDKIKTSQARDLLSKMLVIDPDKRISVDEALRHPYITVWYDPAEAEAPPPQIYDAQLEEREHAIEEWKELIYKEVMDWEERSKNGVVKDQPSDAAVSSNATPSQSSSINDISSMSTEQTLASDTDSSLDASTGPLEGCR

[19] = target: Mitogen-activated protein kinase 9 (Homo sapiens) (UniProt P45984); details: at 10 µM
[20] = target: Mitogen-activated protein kinase 10 (Homo sapiens) (UniProt P53779); details: at 1 µM
Mitogen-activated protein kinase 10 (Homo sapiens), sequence (P53779 whole entry): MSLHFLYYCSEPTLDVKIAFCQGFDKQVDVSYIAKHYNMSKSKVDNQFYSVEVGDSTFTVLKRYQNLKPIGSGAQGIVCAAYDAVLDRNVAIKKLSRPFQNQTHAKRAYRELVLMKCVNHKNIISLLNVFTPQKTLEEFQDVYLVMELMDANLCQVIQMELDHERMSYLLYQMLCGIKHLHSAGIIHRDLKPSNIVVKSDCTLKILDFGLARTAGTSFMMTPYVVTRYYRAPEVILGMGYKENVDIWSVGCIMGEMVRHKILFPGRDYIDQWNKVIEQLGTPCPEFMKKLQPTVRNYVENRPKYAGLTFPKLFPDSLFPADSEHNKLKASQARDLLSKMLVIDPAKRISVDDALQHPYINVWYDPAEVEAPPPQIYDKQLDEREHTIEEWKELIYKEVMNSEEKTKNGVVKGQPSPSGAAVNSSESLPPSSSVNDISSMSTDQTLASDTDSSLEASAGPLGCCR

Insulin receptor (Homo sapiens), sequence (P06213 28-758 limits assumed): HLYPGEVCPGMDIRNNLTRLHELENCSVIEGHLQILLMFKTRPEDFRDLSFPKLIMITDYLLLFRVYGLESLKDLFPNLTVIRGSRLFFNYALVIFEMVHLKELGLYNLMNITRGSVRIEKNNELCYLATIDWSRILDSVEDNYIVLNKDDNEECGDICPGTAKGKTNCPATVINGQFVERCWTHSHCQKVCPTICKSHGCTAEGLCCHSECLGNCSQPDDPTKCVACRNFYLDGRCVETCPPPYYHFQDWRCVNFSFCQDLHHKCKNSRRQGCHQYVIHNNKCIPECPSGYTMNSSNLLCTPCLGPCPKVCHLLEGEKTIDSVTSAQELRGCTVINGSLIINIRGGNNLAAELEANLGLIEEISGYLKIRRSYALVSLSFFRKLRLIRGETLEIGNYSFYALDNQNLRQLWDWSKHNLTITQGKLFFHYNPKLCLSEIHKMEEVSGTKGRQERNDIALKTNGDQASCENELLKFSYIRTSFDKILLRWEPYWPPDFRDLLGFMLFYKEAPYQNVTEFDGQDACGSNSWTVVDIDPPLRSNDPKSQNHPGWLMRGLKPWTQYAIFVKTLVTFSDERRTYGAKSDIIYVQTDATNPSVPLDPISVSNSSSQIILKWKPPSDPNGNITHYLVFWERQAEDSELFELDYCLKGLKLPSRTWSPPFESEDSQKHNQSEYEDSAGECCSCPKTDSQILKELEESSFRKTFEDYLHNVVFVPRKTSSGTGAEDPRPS
Insulin receptor (Homo sapiens), sequence (P06213 763-1382 limits assumed): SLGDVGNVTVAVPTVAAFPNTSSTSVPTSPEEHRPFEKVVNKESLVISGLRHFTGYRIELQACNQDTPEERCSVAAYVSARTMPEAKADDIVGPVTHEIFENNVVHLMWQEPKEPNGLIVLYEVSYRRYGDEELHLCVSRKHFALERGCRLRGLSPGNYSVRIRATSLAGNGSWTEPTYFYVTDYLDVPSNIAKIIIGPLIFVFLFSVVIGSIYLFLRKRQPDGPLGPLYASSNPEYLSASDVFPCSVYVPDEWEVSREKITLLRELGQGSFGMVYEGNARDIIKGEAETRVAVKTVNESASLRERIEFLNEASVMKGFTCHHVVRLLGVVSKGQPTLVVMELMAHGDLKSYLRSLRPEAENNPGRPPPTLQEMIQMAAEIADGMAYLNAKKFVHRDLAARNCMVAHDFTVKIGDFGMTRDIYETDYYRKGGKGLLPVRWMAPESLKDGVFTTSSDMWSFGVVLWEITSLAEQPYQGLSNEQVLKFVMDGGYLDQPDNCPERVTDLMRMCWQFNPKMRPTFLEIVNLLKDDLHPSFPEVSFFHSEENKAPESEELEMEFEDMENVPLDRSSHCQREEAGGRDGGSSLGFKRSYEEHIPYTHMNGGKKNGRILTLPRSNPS

SMILES	residual activity [1] [%]	residual activity [2] [%]	residual activity [3] [%]	residual activity [4] [%]	residual activity [5] [%]	residual activity [6] [%]	residual activity [7] [%]	residual activity [8] [%]	residual activity [9] [%]	residual activity [10] [%]	residual activity [11] [%]	residual activity [12] [%]	residual activity [13] [%]	residual activity [14] [%]	residual activity [15] [%]	residual activity [16] [%]	residual activity [17] [%]	residual activity [18] [%]	residual activity [19] [%]	residual activity [20] [%]
CN(C)c1ccc(/C=C2\C(=O)Nc3ccccc32)cc1	65	93	71	118	91	92	46	111	23	98	65	115	83	86	32	106	93	102	98	110
COc1ccc(S(=O)(=O)N(CCO)c2ccccc2CN(C)C/C=C/c2ccc(Cl)cc2)cc1	114	100	90	99	106	81	75	117	90	99	94	102	131	116	104	95	85	92	97	82
O=C(O)c1ccc2c3c1cccc3c(=O)n1c3ccccc3nc21	110	104	85	35	3	105	89	125	98	107	94	100	40	46	9	105	79	83	55	78
Cc1ccc(NC2=CC(=O)c3sc(C)nc3C2=O)cc1	90	102	96	105	110	85	86	118	108	105	101	97	104	113	107	112	92	100	106	83
Nc1n[nH]c2nnc(-c3c(-c4ccccc4)nn4ccccc34)cc12	25	89	44	95	104	66	64	88	23	96	88	95	99	103	92	99	71	55	9	19
CC(=O)O/N=C1\C(=C2\C(=O)Nc3cc(Br)ccc32)Nc2ccccc21	91	102	81	95	96	86	48	109	92	82	39	103	71	75	26	98	94	91	94	77
